# Data: PubChem BioAssay
# Activity calls are given as the source filed them.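 How the source made its calls, unless noted: active means inhibition above 50%; inactive means the rest.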
# Test: antimalarial activity against Dd2 strain (AID 2302;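 active means growth inhibition above 50% at the single 2 µM test dose, taken to imply half-maximal potency below 2 µM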;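 further: 0% = DMSO untreated growth and 100% = chloroquine plus artemisinin killed control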)
# Details: P. falciparum Dd2 in RBCs, LDH growth readout, 72 h; at 2 µM; hits give high values
row,SMILES,growth inhibition
1,COc1ccc2nccc([C@@H](O)CN3CCC(NCc4cc5ccccc5o4)CC3)c2c1,72% (active)
2,Oc1ccc(-c2cncc(NCc3ccc(F)c(F)c3)c2)cc1,80% (active)
3,Cc1cc(C(=O)Nc2ccc3c(ccn3C3CCCN(Cc4ccc(C(F)(F)F)cc4F)CC3)c2)no1 (stereo not drawn),95% (active)
4,O=C(Nc1nc(-c2ccccn2)cs1)c1ccc(S(=O)(=O)N2CCc3ccccc32)cc1,15% (inactive)
5,Cc1cc(NC2CCCC2)nc(Nc2ccccc2F)n1,53% (active)
6,COc1ccc2nccc([C@@H](O)CN3CCC(NCCOc4cc(F)cc(F)c4)CC3)c2c1,86% (active)
7,CN1CCCN(Cc2cccc(-c3cccc(NS(=O)(=O)c4cccc5cccnc45)c3)c2)CC1,74% (active)
8,Cc1nc(-c2cccc(Nc3nccc(NCC(O)c4ccccc4C)n3)c2)cs1 (stereo not drawn),14% (inactive)
9,N#Cc1cccc(Nc2nccc(NCC(O)c3ccccc3C(F)(F)F)n2)c1 (stereo not drawn),39% (inactive)
10,CCCCNCc1ccc(-c2nc(CN(Cc3ccc(Cl)c(Cl)c3)C(=O)CN(C)C)cs2)cc1,51% (active)
11,COc1cc2nc(NCC3CCN(c4nc(N)c5cc(OC)c(OC)cc5n4)CC3)nc(N)c2cc1OC,73% (active)
12,CN1CCC(NCc2ccc(-c3ccc(S(=O)(=O)NCc4ccccc4)c(F)c3)cc2)CC1,89% (active)
13,O=C(Nc1cccc(-c2csc(-c3ccccc3)n2)c1)c1cccs1,71% (active)
14,CC(C)(C)Nc1cc(C2CC2)nc(-c2ccccn2)n1,75% (active)
15,CCOc1ccc(C=CC(=O)Nc2ccc3nc(N4CCOCC4)cc(C)c3c2)cc1OC,23% (inactive)
16,COC(=O)c1cccc(OCCNC2CCN(C[C@H](O)c3ccnc4ccc(OC)cc34)CC2)c1,96% (active)
17,Cc1noc(C)c1-c1cccc(CNCc2ccc(-c3ccc(-c4nc5ccccc5[nH]4)s3)cc2)c1,79% (active)
18,N=C(N)CCN(Cc1ccc(Cl)cc1)c1ccc(Cl)cc1,92% (active)
19,COc1ccc2c(NN=Cc3ccccc3F)ccnc2c1,99% (active)
20,FC(F)(F)c1ccc2nc(-c3ccc(-c4cccc(CNCc5ccccc5)c4)s3)[nH]c2c1,83% (active)

row,SMILES,growth inhibition
1,O=[N+]([O-])c1cc(C(c2ccc(O)c([N+](=O)[O-])c2)C(Cl)(Cl)Cl)ccc1O,98% (active)
2,N#Cc1ccc2c(c1)CCN(CCC1CCC(NC(=O)/C=C/c3cnc4ccccc4c3)CC1)CC2 (stereo not drawn),21% (inactive)
3,Cn1c(NC(=O)C2CCC(CNC(=O)c3ccc(O)c(-c4cccc([N+](=O)[O-])c4)c3)CC2)nc2ccccc21 (stereo not drawn),97% (active)
4,Fc1cccc(CNc2ncc(-c3ccsc3)c(-c3nccs3)n2)c1,85% (active)
5,Cc1cc(N[C@@H](CC(C)C)C(=O)NCc2cccc(F)c2)nc(Nc2ccccc2)n1,76% (active)
6,CCc1sc(N2CCN(C)CC2)nc1C(=O)NCCc1ccc(Cl)c(Cl)c1,49% (inactive)
7,COc1cc2nc(N3CCC(CCCC4CCNCC4)CC3)nc(NCc3ccccn3)c2cc1OC,6% (inactive)
8,O=C(NC1CCN(Cc2ccccc2O)C1)c1ccc(Cl)c(Cl)c1 (stereo not drawn),62% (active)
9,CNC(=O)/C=C/c1cc(NC(=O)Nc2cc(C)nc3c(F)cccc23)ccc1OC,70% (active)
10,CCc1ccc(NC(=O)c2ccc(CN3CCCN(Cc4cccc(O)c4)CC3)cc2)cc1,55% (active)
11,CC(C)c1sc(-c2ccc(C(C)(C)C)cc2)nc1C(=O)NCCCN1CCCC1=O,92% (active)
12,NC(N)=Nc1nc(-c2cccc(NC(=O)Cc3ccccc3)c2)cs1,9% (inactive)
13,O=C(NCCc1ccccc1)N(Cc1ccccc1-c1cccc(CNCc2ccc3c(c2)OCO3)c1)C1CCN(Cc2ccccc2)CC1,77% (active)
14,CC(Oc1ccc(Cl)cc1)C(=O)N(C)C1CCN(CCCCCNC(=O)/C=C/c2ccc(Cl)c(Cl)c2)CC1 (stereo not drawn),10% (inactive)
15,CCOc1cc(C)ccc1C1CCN(CCCCNC(=O)c2cccc(-c3ccc(C(F)(F)F)cc3)c2)CC1,55% (active)
16,c1ccc(CNc2nc(NCCc3cnc[nH]3)nc(N3CCCC4CCCCC43)n2)cc1 (stereo not drawn),100% (active)
17,Cc1cc(NC(=O)c2ccsc2)ccc1OC1CCN(Cc2ccc(F)cc2)CC1,47% (inactive)
18,N=c1n(CCN2CCCCC2)c2ccccc2n1CC(O)c1cccc(Br)c1 (stereo not drawn),33% (inactive)
19,COc1cccc(C(=O)NCCOc2ccccc2)c1Oc1ccccc1,98% (active)

# Test: human hepatoma cell viability loss – ATP luminescence, cytotoxicity control for P. falciparum antimalarial project, primary screen (AID 2303);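 further: 0% = DMSO wells and 100% = digitonin-killed cells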
# Details: HepG2 viability, 24-48 h, at 10 µM, hits give high values
row,SMILES,inhibition
1,COc1ccc2nccc([C@@H](O)CN3CCC(NCc4cc5ccccc5o4)CC3)c2c1,17% (inactive)
2,Oc1ccc(-c2cncc(NCc3ccc(F)c(F)c3)c2)cc1,-14% (inactive)
3,Cc1cc(C(=O)Nc2ccc3c(ccn3C3CCCN(Cc4ccc(C(F)(F)F)cc4F)CC3)c2)no1 (stereo not drawn),19% (inactive)
4,O=C(Nc1nc(-c2ccccn2)cs1)c1ccc(S(=O)(=O)N2CCc3ccccc32)cc1,47% (inactive)
5,Cc1cc(NC2CCCC2)nc(Nc2ccccc2F)n1,24% (inactive)
6,COc1ccc2nccc([C@@H](O)CN3CCC(NCCOc4cc(F)cc(F)c4)CC3)c2c1,10% (inactive)
7,CN1CCCN(Cc2cccc(-c3cccc(NS(=O)(=O)c4cccc5cccnc45)c3)c2)CC1,21% (inactive)
8,Cc1nc(-c2cccc(Nc3nccc(NCC(O)c4ccccc4C)n3)c2)cs1 (stereo not drawn),38% (inactive)
9,N#Cc1cccc(Nc2nccc(NCC(O)c3ccccc3C(F)(F)F)n2)c1 (stereo not drawn),36% (inactive)
10,CCCCNCc1ccc(-c2nc(CN(Cc3ccc(Cl)c(Cl)c3)C(=O)CN(C)C)cs2)cc1,36% (inactive)
11,COc1cc2nc(NCC3CCN(c4nc(N)c5cc(OC)c(OC)cc5n4)CC3)nc(N)c2cc1OC,12% (inactive)
12,CN1CCC(NCc2ccc(-c3ccc(S(=O)(=O)NCc4ccccc4)c(F)c3)cc2)CC1,53% (active)
13,O=C(Nc1cccc(-c2csc(-c3ccccc3)n2)c1)c1cccs1,0% (inactive)
14,CC(C)(C)Nc1cc(C2CC2)nc(-c2ccccn2)n1,-2% (inactive)
15,CCOc1ccc(C=CC(=O)Nc2ccc3nc(N4CCOCC4)cc(C)c3c2)cc1OC,14% (inactive)
16,COC(=O)c1cccc(OCCNC2CCN(C[C@H](O)c3ccnc4ccc(OC)cc34)CC2)c1,-7% (inactive)
17,Cc1noc(C)c1-c1cccc(CNCc2ccc(-c3ccc(-c4nc5ccccc5[nH]4)s3)cc2)c1,41% (inactive)
18,N=C(N)CCN(Cc1ccc(Cl)cc1)c1ccc(Cl)cc1,22% (inactive)
19,COc1ccc2c(NN=Cc3ccccc3F)ccnc2c1,15% (inactive)
20,FC(F)(F)c1ccc2nc(-c3ccc(-c4cccc(CNCc5ccccc5)c4)s3)[nH]c2c1,15% (inactive)

row,SMILES,inhibition
1,O=[N+]([O-])c1cc(C(c2ccc(O)c([N+](=O)[O-])c2)C(Cl)(Cl)Cl)ccc1O,2% (inactive)
2,N#Cc1ccc2c(c1)CCN(CCC1CCC(NC(=O)/C=C/c3cnc4ccccc4c3)CC1)CC2 (stereo not drawn),22% (inactive)
3,Cn1c(NC(=O)C2CCC(CNC(=O)c3ccc(O)c(-c4cccc([N+](=O)[O-])c4)c3)CC2)nc2ccccc21 (stereo not drawn),6% (inactive)
4,Fc1cccc(CNc2ncc(-c3ccsc3)c(-c3nccs3)n2)c1,15% (inactive)
5,Cc1cc(N[C@@H](CC(C)C)C(=O)NCc2cccc(F)c2)nc(Nc2ccccc2)n1,-5% (inactive)
6,CCc1sc(N2CCN(C)CC2)nc1C(=O)NCCc1ccc(Cl)c(Cl)c1,5% (inactive)
7,COc1cc2nc(N3CCC(CCCC4CCNCC4)CC3)nc(NCc3ccccn3)c2cc1OC,2% (inactive)
8,O=C(NC1CCN(Cc2ccccc2O)C1)c1ccc(Cl)c(Cl)c1 (stereo not drawn),-9% (inactive)
9,CNC(=O)/C=C/c1cc(NC(=O)Nc2cc(C)nc3c(F)cccc23)ccc1OC,-3% (inactive)
10,CCc1ccc(NC(=O)c2ccc(CN3CCCN(Cc4cccc(O)c4)CC3)cc2)cc1,51% (active)
11,CC(C)c1sc(-c2ccc(C(C)(C)C)cc2)nc1C(=O)NCCCN1CCCC1=O,-2% (inactive)
12,NC(N)=Nc1nc(-c2cccc(NC(=O)Cc3ccccc3)c2)cs1,1% (inactive)
13,O=C(NCCc1ccccc1)N(Cc1ccccc1-c1cccc(CNCc2ccc3c(c2)OCO3)c1)C1CCN(Cc2ccccc2)CC1,29% (inactive)
14,CC(Oc1ccc(Cl)cc1)C(=O)N(C)C1CCN(CCCCCNC(=O)/C=C/c2ccc(Cl)c(Cl)c2)CC1 (stereo not drawn),61% (active)
15,CCOc1cc(C)ccc1C1CCN(CCCCNC(=O)c2cccc(-c3ccc(C(F)(F)F)cc3)c2)CC1,39% (inactive)
16,c1ccc(CNc2nc(NCCc3cnc[nH]3)nc(N3CCCC4CCCCC43)n2)cc1 (stereo not drawn),-6% (inactive)
17,Cc1cc(NC(=O)c2ccsc2)ccc1OC1CCN(Cc2ccc(F)cc2)CC1,9% (inactive)
18,N=c1n(CCN2CCCCC2)c2ccccc2n1CC(O)c1cccc(Br)c1 (stereo not drawn),25% (inactive)
19,COc1cccc(C(=O)NCCOc2ccccc2)c1Oc1ccccc1,14% (inactive)
